Reference: PubChem BioAssay AID493085 (Broad Institute, 2011)
About 360 (15%) of roughly 2,400 compounds were called active. Inconclusive results (about 5%) are left out.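 How the source made its calls: active means falling-signal curve with half-maximal concentration at or below ten times the top tested dose; inconclusive means flat fit at 30 to 70% inhibition, or poor fit; inactive means signal rise, flat within 30%, or potency beyond limit.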 These entries were drawn from the full list. Results with a measured potency or affinity are listed apart.

Experiment: Tet-On RFP internal-standard readout, HSF1 screen, dose response, cell-based, NIH3T3 R4, HSE-GFP and Tet-On RFP, cherry-pick, set 3 (AID 493085);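 further: cells heat shocked 2 h at 42 °C with doxycycline to induce reporters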
Settings: NIH3T3 R4 HSE-GFP/Tet-RFP reporter, fluorescence, 48 h; series mostly up to 19.5 µM

outcome, inactive:
c1ccc(-c2nn[nH]n2)nc1, O=C(CCCNC(=O)/C(=C\c1ccccc1F)NC(=O)c1ccccc1)OCc1ccccc1, COc1ccccc1NS(=O)(=O)c1ccc(C)c(C(N)=O)c1, COc1ccc(C)cc1S(=O)(=O)Nc1cc2c3c(c1)CCC(=O)N3CCC2, CN(C)c1ccc(-c2nc3n(n2)C(c2cccnc2)C2=C(CC(C)(C)CC2=O)N3)cc1 (centres undefined), CCCn1c2ccccc2c2nnc(SCc3[nH]c(=O)[nH]c3C(=O)CCCCC(=O)OCC)nc21, CC(=O)NC(c1ccc(C)cc1)c1cc(Cl)c2cccnc2c1O (centres undefined), Cc1cccc(NCc2ccc(O)c3ncccc23)c1C, Oc1c(CN2CCOCC2)cc(COCc2ccccc2)c2cccnc12, Cn1ncc([N+](=O)[O-])c1C(=O)Nc1ccccc1Cl, CCN1C(=O)C(CC(=O)Nc2ccc(OC)cc2)N(Cc2ccc3c(c2)OCO3)C1=S (centres undefined), Cc1cc(N=Nc2ccc(Cl)cc2)cc(CN2CCCC2)c1O, COc1ccc(C(=O)NC(=S)N2CCNC(=O)C2CC(=O)OC(C)C)cc1 (centres undefined), CCOC(=O)c1c(C)[nH]c(C(=O)COC(=O)C2=NNC(=O)CC2)c1C, O=C(O)c1cc(S(=O)(=O)N(Cc2ccccc2)c2ccccc2Cl)ccc1Cl, O=C(Nc1cccnc1)c1coc(=O)c2ccccc12, CC(C)c1ccc(NC2(C#N)C(=O)Nc3ccccc32)cc1 (centres undefined), O=C1SCC(c2ccccc2)=NN1Cc1ccccc1, CCOc1ccc(-n2c(O)c(/C=N/Nc3nnc(C)c(=O)[nH]3)c3ccccc3c2=O)cc1, CCOc1ccc(NCc2nnc(SCC(=O)Nc3cc(C)on3)n2-c2ccc(OC)cc2)cc1, CCOC(=O)c1cccc(NC(=O)CCS(=O)(=O)c2ccc(Br)s2)c1, CC(OC(=O)CN1C(=O)c2ccccc2C1=O)C(=O)NC1CCCCC1C (centres undefined), COC1CCCN(C(=O)c2ccc(OC3CCN(CCc4ccccc4)CC3)cc2)C1 (centres undefined), O=C(CCN1C(=O)/C(=C/c2ccc(F)cc2)SC1=S)NCCCn1ccnc1, Cn1nc(N)c2c(-c3ccccc3)c(C#N)c(N)nc21, Cc1c(NC(=O)C2CC(c3ccc(F)cc3)=NO2)c(=O)n(-c2ccccc2)n1C (centres undefined), Cc1ccc(N=C2NC(=O)/C(=C\c3cccs3)S2)cc1C, O=C(NCc1ccccc1C(F)(F)F)C12CN(Cc3ccccc3)CC1C(c1ccc([N+](=O)[O-])cc1)=NO2 (centres undefined), COC(=O)c1cc(S(=O)(=O)NCc2ccc(F)cc2)cn1C, COc1ccc(CNC(=O)CCCNC(=O)c2ccc(Cl)cc2)cc1OC, Cc1ccc(C(=O)O/N=C(\N)c2ccccn2)c(C)c1, CC(C)(C)C(=O)Nc1ccc(-c2cc3cc(Cl)ccc3o2)cc1, CCS(=O)(=O)c1ncc(Cl)c(C(=O)Nc2ccc(C)cc2)n1, CC1CCN(S(=O)(=O)c2ccc(C(=O)Nc3nnc(-c4ccccn4)o3)cc2)CC1, CN1CCN(S(=O)(=O)c2ccc(Oc3ccc(F)c(Cl)c3)nc2)CC1, CCc1ccc(OC(C)C(=O)N(Cc2ccco2)C2CCS(=O)(=O)C2)cc1 (centres undefined), Cc1ncc([N+](=O)[O-])n1CC(=O)Nc1ccc(F)cc1, O=C(Cn1nc(-c2ccc(Cl)cc2)ccc1=O)NCC1CCCO1 (centres undefined), O=C(O)c1cccc(Nc2ccnc(Nc3cccc(C(=O)O)c3)n2)c1, Cc1cc(Nc2cccc(Cl)c2)nc(-c2ccccc2O)n1, CCOc1cc(CNCC2CCCN2CC)cc(Cl)c1OC (centres undefined), COc1ccc(-c2cn(-c3ccccc3)nc2CO)cc1, Cn1ccnc1C1CCCCN1C(=O)c1cc(COc2ccc(F)cc2Cl)on1 (centres undefined), Cc1cc(=O)n2[nH]c(=O)c(N=Nc3ccccc3)c2[nH]1, CN(C)c1ccc(C(=S)Nc2ccccc2)cc1, CN(C)c1ccc(/C=N/NC(=O)C2COc3ccccc3O2)o1 (centres undefined), Cc1ccc(Cl)cc1NC(=O)C1COc2ccccc2O1 (centres undefined), Cc1ccc(O)c(/C=N/NC(=O)CN2CCCC2)c1, NCCCC[C@@H](C(=O)N1CCNCC1)n1cc([C@@H](N)CO)nn1, COc1ccc(C(=O)c2c[nH]cc2-c2ccccc2)cc1, COc1ccc(OC)c(C(=O)c2ccc(C(=O)O)cc2)c1, Cc1cn2c(nc(=O)c3cccnc32)s1, Cc1ccc(S(=O)(=O)N2CCC(C)CC2)cc1[N+](=O)[O-], COc1ccc(C(=O)N/C(=C\c2cccs2)c2nc3ccccc3[nH]2)cc1OC, C=CCc1c(C)nc2c(-c3ccccc3)cnn2c1N1CCOCC1, Cn1c(N2CCOCC2)nc(-c2ccccc2)c1-c1ccccc1, C=CCn1c(C)cc(C(=O)COC(=O)CNC(=O)c2ccccc2)c1C, O=C(COC(=O)c1cc[n+]([O-])cc1)Nc1cccc(Cl)c1Cl, CNC(=O)COC(=O)c1ccccc1C(=O)c1ccc(Cl)c([N+](=O)[O-])c1, CC(C)(C)c1ccc(/C=C(\C#N)C(=O)Nc2ccccn2)cc1, COc1cc(C(C(=O)NCc2ccccc2)N(Cc2ccco2)C(=O)c2cnccn2)cc(OC)c1OC (centres undefined), COc1ccc2cc3c(N)nn(C(=O)Cc4c[nH]c5ccccc45)c3nc2c1, CSc1cccc(NC(=S)N2CCC(N(C)C3CCCC3)CC2)c1, CS(=O)(=O)c1ccc(NC(=O)c2ccc3c(c2)S(=O)(=O)N=C2CCCCCN23)cc1, Cc1cccc(N(Cc2ccccc2)C(=O)CCl)c1, CCN(C(=O)COC(=O)/C=C/c1ccccc1)C1CCCCC1, COc1ccccc1NC(=O)[C@H](COCc1ccccc1)NC(=O)OC(C)(C)C, CCn1c(SCC(=O)N(C)C2CCS(=O)(=O)C2)nnc1-c1cccs1 (centres undefined), CN(C(=O)CCNC(=O)Cn1cnc2ccccc2c1=O)c1ccccc1F
